According to the supplement of paper PMC6897291:

Legend:
U-2932 [1] = experiment: growth inhibition by drug alone (1 - RLU/untreated control) (fraction); higher = stronger inhibition; conditions: 177Lu-lilotomab satetraxetan 0 ug/ml
Procedure, shortened: (§1)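 Compound doses on the pre-printed Selleck Cambridge Cancer Compound library plates were 10/100 nM for RIVA cells and 10/1,000 nM for U-2932 cells, seeded at 3,000 cells/well. Before seeding, cells were washed after 18 h with or without a radiolabelled anti-CD37 antibody conjugate (~600 MBq/mg; 0.5 µg/ml RIVA, 1 µg/ml U-2932). Growth inhibition was derived from RealTime-Glo luminescence relative to untreated no-drug control wells. Readings were taken daily starting on day 3, each after 1 h at 37°C, and each well's RLU was divided by the mean of 48 such wells per plate and subtracted from 1.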

RIVA [2] = experiment: as above; conditions: 177Lu-lilotomab satetraxetan 0 ug/ml
Procedure, shortened: as §1

U-2932 [3] = experiment: growth inhibition by drug plus 177Lu-lilotomab satetraxetan (1 - RLU/untreated control) (fraction); higher = stronger inhibition; conditions: 177Lu-lilotomab satetraxetan 1 ug/ml
Procedure, shortened: as §1

RIVA [4] = experiment: as above; conditions: 177Lu-lilotomab satetraxetan 0.5 ug/ml
Procedure, shortened: as §1

Compound | growth inhibition by drug alone (U-2932 [1]; 10 nM, time (day): 3) | growth inhibition by drug alone (U-2932 [1]; 10 nM, time (day): 4) | growth inhibition by drug alone (U-2932 [1]; 10 nM, time (day): 5) | growth inhibition by drug alone (U-2932 [1]; 10 nM, time (day): 6) | growth inhibition by drug alone (U-2932 [1]; 1000 nM, time (day): 3) | growth inhibition by drug alone (U-2932 [1]; 1000 nM, time (day): 4) | growth inhibition by drug alone (U-2932 [1]; 1000 nM, time (day): 5) | growth inhibition by drug alone (U-2932 [1]; 1000 nM, time (day): 6) | growth inhibition by drug alone (RIVA [2]; 10 nM, time (day): 3) | growth inhibition by drug alone (RIVA [2]; 10 nM, time (day): 4) | growth inhibition by drug alone (RIVA [2]; 10 nM, time (day): 5) | growth inhibition by drug alone (RIVA [2]; 10 nM, time (day): 6) | growth inhibition by drug alone (RIVA [2]; 100 nM, time (day): 3) | growth inhibition by drug alone (RIVA [2]; 100 nM, time (day): 4) | growth inhibition by drug alone (RIVA [2]; 100 nM, time (day): 5) | growth inhibition by drug alone (RIVA [2]; 100 nM, time (day): 6) | growth inhibition by drug plus 177Lu-lilotomab satetraxetan (U-2932 [3]; 10 nM, time (day): 3) | growth inhibition by drug plus 177Lu-lilotomab satetraxetan (U-2932 [3]; 10 nM, time (day): 4) | growth inhibition by drug plus 177Lu-lilotomab satetraxetan (U-2932 [3]; 10 nM, time (day): 5) | growth inhibition by drug plus 177Lu-lilotomab satetraxetan (U-2932 [3]; 10 nM, time (day): 6) | growth inhibition by drug plus 177Lu-lilotomab satetraxetan (U-2932 [3]; 1000 nM, time (day): 3) | growth inhibition by drug plus 177Lu-lilotomab satetraxetan (U-2932 [3]; 1000 nM, time (day): 4) | growth inhibition by drug plus 177Lu-lilotomab satetraxetan (U-2932 [3]; 1000 nM, time (day): 5) | growth inhibition by drug plus 177Lu-lilotomab satetraxetan (U-2932 [3]; 1000 nM, time (day): 6) | growth inhibition by drug plus 177Lu-lilotomab satetraxetan (RIVA [4]; 10 nM, time (day): 3) | growth inhibition by drug plus 177Lu-lilotomab satetraxetan (RIVA [4]; 10 nM, time (day): 4) | growth inhibition by drug plus 177Lu-lilotomab satetraxetan (RIVA [4]; 10 nM, time (day): 5) | growth inhibition by drug plus 177Lu-lilotomab satetraxetan (RIVA [4]; 10 nM, time (day): 6) | growth inhibition by drug plus 177Lu-lilotomab satetraxetan (RIVA [4]; 100 nM, time (day): 3) | growth inhibition by drug plus 177Lu-lilotomab satetraxetan (RIVA [4]; 100 nM, time (day): 4) | growth inhibition by drug plus 177Lu-lilotomab satetraxetan (RIVA [4]; 100 nM, time (day): 5) | growth inhibition by drug plus 177Lu-lilotomab satetraxetan (RIVA [4]; 100 nM, time (day): 6)
Nc1ncn([C@H]2C[C@H](O)[C@@H](CO)O2)c(=O)n1 [Decitabine] | 0.1 | 0.0737 | -0.0105 | -0.0724 | -0.215 | 0.144 | 0.37 | 0.544 | 0.201 | 0.0484 | -0.0488 | -0.367 | 0.168 | 0.0495 | -0.00108 | -0.0694 | 0.0943 | 0.11 | 0.126 | 0.167 | 0.13 | 0.49 | 0.632 | 0.753 | 0.474 | 0.558 | 0.569 | 0.567 | 0.496 | 0.556 | 0.566 | 0.53
C=CCc1cccc(/C=N/NC(=O)CN2CCN(Cc3ccccc3)CC2)c1O | 0.126 | 0.104 | 0.0863 | 0.00412 | 0.161 | 0.136 | 0.0263 | -0.0573 | -0.0454 | 0.0184 | -0.0886 | -0.379 | -0.195 | -0.0942 | -0.0824 | -0.181 | 0.0573 | 0.108 | 0.173 | 0.215 | 0.15 | 0.163 | 0.17 | 0.249 | 0.608 | 0.648 | 0.666 | 0.668 | 0.392 | 0.492 | 0.488 | 0.509
Cc1cc(Nc2cc(N3CCN(C)CC3)nc(Sc3ccc(NC(=O)C4CC4)cc3)n2)n[nH]1 [VX-680 (MK-0457, Tozasertib)] | 0.0135 | -0.0133 | -0.0455 | -0.102 | 0.116 | 0.0957 | 0.0508 | 0.219 | -0.0364 | -0.0738 | -0.11 | -0.195 | -0.135 | -0.125 | -0.0167 | 0.173 | -0.00926 | 0.0675 | 0.118 | 0.172 | 0.272 | 0.279 | 0.311 | 0.494 | 0.594 | 0.628 | 0.652 | 0.658 | 0.458 | 0.547 | 0.616 | 0.727
O=C(Nc1ccc(OC(F)(F)F)cc1)c1sccc1NCc1ccnc2ccccc12 | 0.0561 | -0.00441 | -0.0537 | -0.177 | 0.00246 | -0.0266 | -0.0424 | -0.000118 | -0.0142 | -0.0478 | -0.122 | -0.26 | -0.426 | -0.341 | -0.386 | -0.562 | -0.0212 | 0.051 | 0.0902 | 0.117 | -0.0347 | 0.0399 | 0.0489 | 0.0855 | 0.534 | 0.568 | 0.593 | 0.603 | 0.0922 | 0.306 | 0.33 | 0.355
O=C(NCCS(=O)(=O)c1ccc(C(F)(F)F)cn1)c1ccc(Cl)cc1 | -0.00204 | -0.0169 | -0.0367 | -0.101 | 0.00453 | 0.00465 | -0.0415 | 0.00213 | -0.0219 | -0.049 | -0.0699 | -0.142 | -0.409 | -0.334 | -0.354 | -0.458 | -0.0322 | 0.0392 | 0.0668 | 0.0664 | -0.0112 | 0.0515 | 0.0729 | 0.179 | 0.548 | 0.553 | 0.579 | 0.579 | 0.416 | 0.503 | 0.517 | 0.521
COc1cc([C@@H]2c3cc4c(cc3[C@@H](O[C@@H]3O[C@@H]5CO[C@@H](C)O[C@H]5[C@H](O)[C@H]3O)[C@H]3COC(=O)[C@H]23)OCO4)cc(OC)c1O [Etoposide (VP-16)] | -0.0657 | -0.0505 | -0.0531 | -0.0136 | 0.738 | 0.843 | 0.913 | 0.949 | -0.26 | -0.276 | -0.302 | -0.423 | -0.0322 | 0.0869 | 0.148 | 0.202 | -0.108 | -0.0574 | -0.0473 | 0.0279 | 0.823 | 0.901 | 0.945 | 0.969 | 0.345 | 0.51 | 0.549 | 0.556 | 0.681 | 0.776 | 0.816 | 0.845
CN1CCN(c2nc(C3=C(c4c[nH]c5ccccc45)C(=O)NC3=O)c3ccccc3n2)CC1 [Sotrastaurin (AEB071)] | 0.186 | 0.158 | 0.0846 | 0.122 | 0.463 | 0.616 | 0.696 | 0.756 | 0.214 | 0.132 | 0.0773 | -0.121 | 0.163 | 0.124 | 0.0507 | -0.0643 | 0.109 | 0.131 | 0.175 | 0.293 | 0.572 | 0.709 | 0.75 | 0.788 | 0.535 | 0.604 | 0.626 | 0.628 | 0.584 | 0.609 | 0.607 | 0.591
